TDP1 inh = qHTS Assay for Inhibitors of Tyrosyl-DNA Phosphodiesterase (TDP1); Potency, µM (highest dose often 130 µM), inactives show top-dose activity change, negative = inhibition, hits mostly inhibitors; 350,000 tested, 0.28% active; Tyrosyl-DNA phosphodiesterase 1 (Homo sapiens), Q9NUW8; recombinant TDP1, AlphaScreen DNA substrate cleavage; note: nearly all actives have a fitted effect of over 40% in size
Target sequence (Q9NUW8 whole entry, looked up): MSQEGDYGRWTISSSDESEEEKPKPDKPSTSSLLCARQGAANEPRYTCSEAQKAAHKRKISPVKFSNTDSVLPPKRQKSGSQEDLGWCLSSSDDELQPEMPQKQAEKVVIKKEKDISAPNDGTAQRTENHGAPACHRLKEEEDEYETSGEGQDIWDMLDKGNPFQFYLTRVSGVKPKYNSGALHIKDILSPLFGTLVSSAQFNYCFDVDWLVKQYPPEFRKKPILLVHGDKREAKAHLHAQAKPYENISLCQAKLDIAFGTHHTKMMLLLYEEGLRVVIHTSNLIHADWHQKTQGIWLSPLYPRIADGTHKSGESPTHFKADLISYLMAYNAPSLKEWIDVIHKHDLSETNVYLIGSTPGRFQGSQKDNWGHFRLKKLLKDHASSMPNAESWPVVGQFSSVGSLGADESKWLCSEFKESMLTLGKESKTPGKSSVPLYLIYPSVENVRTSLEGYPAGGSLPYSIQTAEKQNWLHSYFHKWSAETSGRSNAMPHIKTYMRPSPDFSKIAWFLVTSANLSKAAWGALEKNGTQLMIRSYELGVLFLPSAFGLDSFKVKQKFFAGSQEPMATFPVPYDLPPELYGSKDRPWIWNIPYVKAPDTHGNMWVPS
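Recombinant human Tdp1 (E. coli-expressed, 1 nM final) preincubated with compounds 15 min at room temperature, then 5'-biotin/3'-phosphotyrosine-FITC DNA substrate (15 nM final) added for 5 min. AlphaScreen beads (10 ug/ml final) added 10 min; cleavage lowers signal.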
DT40 TDP1 no CPT = qHTS for Inhibitors of human tyrosyl-DNA phosphodiesterase 1 (TDP1): qHTS in cells in absence of CPT; DT40 Tdp1-/- hTDP1 cells, no CPT, ATP luminescence, 48 h; Potency, µM (series often up to 46.2 µM), for inactives: at the top dose activity change, negative = growth inhibition, most hits filed as inhibitors; 420,000 tested, 15% active; AID 686978, 2013; note: nearly all actives have a fitted effect of over 55% in size
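No-CPT arm: Tdp1-/-;hTDP1 DT40 cells (400/well) plus compounds, incubated ≥48 hr at 37 °C. Readout CellTiter-Glo luminescence.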
GCN5L2 inh = qHTS Assay for Inhibitors of GCN5L2 | Histone acetyltransferase KAT2A (Homo sapiens), Q92830 | GCN5L2 HAT assay, ThioGlo1 CoA-SH fluorescence | Potency, µM (series often up to 58.9 µM), for inactives: at the highest dose activity change, negative = inhibition, usual class: inhibitors | 390,000 tested, 0.21% active | AID 504327, 2011
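Free CoA generated was detected with ThioGlo1 (50uM) fluorescence at Ex340nm/Em540nm, read immediately and after 20 min at room temperature. Enzyme, 20 nM in HEPES pH 7.5 buffer, saw compounds 15 min before adding 75uM H3(1-25) peptide and 70uM acetyl-CoA.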
VDR inh = Inhibitors of the vitamin D receptor (VDR): qHTS; 400,000 tested, 0.93% active; VDR-SRC2-3 peptide fluorescence polarization, 2 h; Potency, µM, for inactives: max response, negative = inhibition, usual class: inhibitors; AID 504847, 2011
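Reagent solutions, kept cold and dark, are dispensed first; compounds are then pinned in at 23 nl, plates briefly spun, and incubated 2 h at ambient temperature. Inhibition of VDR–SRC2-3 peptide binding is read by fluorescence polarization.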
PLK1 PBD block = qHTS for Inhibitors of PLK1-PDB (polo-like kinase 1 - polo-box domain): Primary Screen; Serine/threonine-protein kinase PLK1 (Homo sapiens), P53350; Plk1 PBD binding of FITC phosphopeptide, fluorescence polarization; Potency, µM, without a hit: max response, negative = inhibition, actives largely listed as inhibitors; 360,000 tested, 2.8% active; note: series mostly up to about 57 µM; nearly all actives have a fitted effect of over 65% in size
TDP1 cell CPT = qHTS for Inhibitors of human tyrosyl-DNA phosphodiesterase 1 (TDP1): qHTS in cells in presence of CPT | Potency, µM (titrated, usually from 46.2 µM), for the others: at the top dose activity change, negative = growth inhibition, most hits filed as inhibitors | chicken DT40 Tdp1-/-;hTDP1 cells + 20 nM CPT, ATP luminescence, 48 h | 420,000 tested, 12% active; note: nearly all actives have a fitted effect of over 55% in size
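Chicken DT40 Tdp1-/- cells complemented with human TDP1, 400 cells/well, exposed to compounds plus 20 nM camptothecin for at least 48 h at 37 C; viability read as ATP content by CellTiter-Glo luminescence.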
* marks the source's active call; other numbers are inactive results; ? = inconclusive; · = no result shown; [ ] = dose if it differs, or a comment. The list is not random: actives were taken first. Their share in the collection is about 18%. Calls come from the whole dose curve; as a rule, active = well fitted curve in the direction sought with a large enough effect; inconclusive = small, poorly fitted or top-dose-only effect, or another doubt; inactive = no such curve, though single readings can be large; an effect the other way counts as inactive or inconclusive. % is set by controls: 0 for no effect and ±100 for the full control effect; potency is the fitted concentration of half-maximal effect.

SMILES	TDP1 inh	DT40 TDP1 no CPT	GCN5L2 inh	VDR inh	PLK1 PBD block	TDP1 cell CPT
CC1(Oc2cccc(Cl)c2)CCN(Cc2ccc(OC(F)(F)F)cc2)C1 (stereo unspecified)	·	-29%	·	·	-3%	-19%
NC(=O)C1(N2CCCCC2)CCN(C(=O)c2ccc(-n3cnnn3)cc2)CC1	3%	?	-3%	-12%	27µM*	?
CC1CC=CC2C1C(=O)N(Cc1ccccc1)C2c1ccc2ccccc2c1C=Cc1ccccc1 (stereo unspecified)	6%	·	·	-5%	·	·
CCOC(=O)c1c(NC(=O)c2ccccc2Cl)sc2c1CCc1ccccc1-2	·	?	-30%	?	6.7µM*	?
CCOc1cc(Cl)c(S(=O)(=O)n2ccnc2)cc1Cl	3%	-9%	-1%	-4%	·	-1%
COc1ccc(OCC(=O)N2CCc3c([nH]c4ccccc34)C2c2ccccn2)cc1 (stereo unspecified)	0%	?	-7%	20%	4%	?
COc1ccc(Br)c(Cn2c(C)c(C(=O)NCCC#N)sc2=O)c1	·	-24%	·	·	-3%	-26%
Cc1ccc(SCc2nc(-c3ccc(C(=O)NCc4ccc(Cl)cc4)cc3)oc2C)cc1	3%	9.2µM*	1%	10%	·	15µM*
COc1ccc(NC(=S)NC(=O)c2ccccc2Cl)cc1	2%	?	-1%	-19%	27µM*	-29%
Cc1cccc(S(=O)(=O)c2c(N)n(Cc3ccco3)c3nc4ccccc4nc23)c1	1%	?	-19%	-3%	-6%	?
CC(=O)c1cccc(NC(=O)c2sc3nc4c(cc3c2N)CCCC4)c1	·	?	-9%	-1%	·	?
CCN(CC)S(=O)(=O)c1cccc(C(=O)NC(C(=O)Nc2nnc(C3CC3)s2)C(C)C)c1 (stereo unspecified)	-1%	?	-1%	12%	27µM*	-5%
COc1ccc(NC(=O)c2cc3nc(-c4ccccc4)cc(-c4ccccc4)n3n2)c(OC)c1	-5%	10µM*	-7%	-2%	-1%	11µM*
COc1ccc(-c2csc3ncnc(Sc4nnnn4C)c23)cc1	5%	·	-5%	-1%	·	·
O=C(O)C1CCC(N2C(=O)c3cccc([N+](=O)[O-])c3C2=O)CC1 (stereo unspecified)	6%	5%	-15%	-1%	-2%	-3%
CC(=O)N1CCC[C@H]1C(=O)NCC1Cc2cc(C)cc(-c3ccc(Cl)cc3)c2O1 (stereo partly specified)	·	-22%	·	·	·	-12%[9.04 µM]
Cc1nc2ccc(S(=O)(=O)N(CC(=O)Nc3cccc(Cl)c3)Cc3ccccc3)cc2s1	3%	16µM*	17%	-7%	·	?
Cc1cc(C)c2oc(C(=O)Nc3ccc(S(=O)(=O)N4CCC(C)CC4)cc3)cc(=O)c2c1	0%	7.3µM*	4%	-3%	-4%	10µM*
COc1ncc2nc(-c3ccccc3)c(=O)n(CCC#N)c2n1	·	-13%	-12%	1%	·	-11%
O=C(NC(=S)Nc1ccc(S(=O)(=O)Nc2nccs2)cc1)c1ccccc1	0%	-10%	1%	-7%	-19%	-9%
Cc1cc(C(=O)CN2CCC(C)CC2)c(C)n1-c1ccccc1F	1%	16µM*	2%	-11%	-10%	?
COc1ccc(N(C)S(=O)(=O)c2cccc(C(=O)NC3CCC(C)CC3)c2)cc1 (stereo unspecified)	3%	16µM*	-10%	-3%	-8%	?
Fc1ccc(Nc2nc3nonc3nc2Nc2cccc(C(F)(F)F)c2)cc1	7%	0.16µM*	-21%	-2%	·	0.33µM*
COCCNC(=O)c1cc2n(n1)CCCN(Cc1ccc(C)cc1)C2=O	1%	-4%	0%	2%	·	-16%
CCOc1cccc(N(C(=O)Cc2cccs2)C(C(=O)NC2CCCCC2)c2cccn2C)c1 (stereo unspecified)	-5%[56.1 µM]	16µM*	-5%	9%	-3%	16µM*
SMILES	TDP1 inh	DT40 TDP1 no CPT	GCN5L2 inh	VDR inh	PLK1 PBD block	TDP1 cell CPT
CCOc1ccc(N2C=Nc3ccc(OCC)cc3C2)cc1	·	18µM*	-15%	-24%	-8%	21µM*
COc1ccc(N=C2NC(=O)/C(=C/C=C/c3ccccc3)S2)cc1	6%	?	0%	5%	-5%	-2%
COc1cccc(OC)c1C(=O)Nc1ccc2c(c1)OCCO2	2%	3%	1%	5%	-1%	4%
O=C(NCCN1CCN(c2ccc([N+](=O)[O-])cc2)CC1)NCc1ccccc1	7%	8.2µM*	0%	-3%	-13%	?
CCOC(=O)C1=C(CN2CCN(c3ccccc3F)CC2)NC(=O)NC1c1ccc(Cl)cc1 (stereo unspecified)	-7%	16µM*	-15%	-8%	·	26µM*
COc1ccccc1-[n+]1c(C)cc(/C=C2\Sc3ccccc3N2C)cc1C	5%	0.021µM*	-9%	-7%	17%	0.065µM*
CCCCCCN1C[C@@H](n2cc(C3CC3)nn2)[C@H](O)C[C@@H]1c1ccccc1	·	?	·	·	-1%	-17%
O=C(Cn1c(=O)n(Cc2ccc(F)cc2)c(=O)c2sc3ccccc3c21)NCc1ccccc1Cl	2%	?	-4%	-1%	·	?
Cc1cc(NC(=O)c2cc3cccc([N+](=O)[O-])c3[nH]2)ccc1F	7%	21µM*	14%	0%	-6%	?
N#Cc1ccc(-c2ccc(OCC3CNC(=O)O3)cc2)cc1 (stereo unspecified)	4%	13µM*	-4%	1%	-2%	8.2µM*
CCOc1cc(/C=N/Nc2nncc(-c3ccccc3)n2)ccc1O	2%	?	-13%	-11%	15µM*	?
Cc1ccc(C)c(S(=O)(=O)N2CCN(C(=O)[C@H](C)N3C(=O)C4CC=CCC4C3=O)CC2)c1 (stereo partly specified)	1%	-27%	-7%	3%	5%	-14%
CCc1nn(-c2ccccc2)c2nc(-c3ccc(O)cc3)c3cc(OC)c(OC)cc3c12	2%[2.28 µM]	-21%	-3%	-13%	·	1%
COc1ccc(CNn2c(-c3ccccc3F)nc3ccccc3c2=O)cc1OC	-1%	18µM*	-6%	14%	-13%	?
CCC(=O)c1ccc(OCC(=O)Nc2ccccc2N2CCCCC2)cc1	0%	2.9µM*	?	7%	-2%	2.6µM*

From PubChem BioAssay
